The list is not random: actives were taken first. Their share in the collection is about 5.9%.
ALR inh – inhibitors of human ALR sulfhydryl oxidase, primary screen, biochemical, H2O2 detection, HRP-luminol luminescence, single point | AID 485317, 2010 | inhibition, % (test concentration not listed) | FAD-linked sulfhydryl oxidase ALR (Homo sapiens), P55789 | purified ALR, DTT oxidation | 290,000 compounds, 3.8% hits;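 active = mean replicate inhibition above about 79%, with every replicate also reaching it, limit read from the data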
Target sequence (P55789 whole entry, looked up): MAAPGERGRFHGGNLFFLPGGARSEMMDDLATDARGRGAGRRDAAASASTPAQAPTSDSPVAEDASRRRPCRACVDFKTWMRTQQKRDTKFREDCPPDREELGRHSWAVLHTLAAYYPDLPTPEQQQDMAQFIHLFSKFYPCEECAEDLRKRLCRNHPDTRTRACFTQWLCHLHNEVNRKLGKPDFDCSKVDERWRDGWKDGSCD
Rtt109 Vps75 – inhibitors of C. albicans Rtt109/Vps75 HAT, primary screen, biochemical, ThioGlo CoA-SH fluorescence, plate reader; Histone acetyltransferase RTT109 (Candida albicans (strain SC5314 / ATCC MYA-2876)), …; purified Rtt109/Vps75, 4 h; inhibition, % at 34.9 µM; 330,000 compounds, 0.16% hits;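 active = inhibition of at least 50% in every replicate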
PRMT1 inh – PRMT1 methyltransferase inhibitors, primary screen, biochemical, fluorescence polarization. Protein arginine N-methyltransferase 1 (Homo sapiens), Q99873. recombinant PRMT1, activity-based probe fluorescence polarization. inhibition, % at 2.79 µM. 370,000 compounds, 1.3% hits;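 active = inhibition above about 21% made by adding two undisclosed values, limit read from the data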
Target sequence (Q99873 whole entry, looked up): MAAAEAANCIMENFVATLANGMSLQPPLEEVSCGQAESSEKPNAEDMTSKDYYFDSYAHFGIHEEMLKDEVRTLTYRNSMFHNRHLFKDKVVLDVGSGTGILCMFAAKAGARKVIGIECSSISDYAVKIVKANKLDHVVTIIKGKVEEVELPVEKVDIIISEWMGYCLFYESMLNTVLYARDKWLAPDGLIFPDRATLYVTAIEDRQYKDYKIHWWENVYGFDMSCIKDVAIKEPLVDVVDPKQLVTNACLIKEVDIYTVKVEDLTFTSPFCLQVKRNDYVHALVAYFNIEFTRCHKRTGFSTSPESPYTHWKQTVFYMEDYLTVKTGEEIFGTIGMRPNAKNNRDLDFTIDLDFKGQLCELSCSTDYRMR
LANA-H2A inh – blockers of LANA interaction with H2A/H2B – biochemical, FP readout, HTS, primary screen. Protein LANA1 (Human herpesvirus 8 type P (isolate GK18)), Q9QR71. cell-free LANA-H2A/H2B peptide, fluorescence polarization. inhibition, % (no concentration beside the values). 320,000 compounds, 0.6% hits. AID 2629, 2010; in the data active = inhibition mostly above about 10%, no sharp cut-off; inactive = mostly below about 6.7%
rCAG binder – binders of r(CAG) RNA repeats, primary screen, biochemical, fluorescence. r(CAG) RNA repeat, TO-PRO-1 dye displacement fluorescence. inhibition, % at 3 µM. 370,000 compounds, 1.3% hits;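 active = inhibition above the plate cutoff, the mean of all test compounds on that plate plus 3 SD, cut at about 35% in these data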;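 also: higher means more dye released from RNA so lower well fluorescence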
ABHD5 PLIN5 PPI – ABHD5-PLIN5 interaction inhibitors, primary screen, cell lysate, split luciferase complementation, luminescence. 360,000 compounds, 0.78% hits. inhibition, % at 4 µM. Split G. princeps luciferase complementation, 4 h. Perilipin-5 (Homo sapiens) + 1-acylglycerol-3-phosphate O-acyltransferase ABHD5 (Homo …. AID 602281, 2012;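 active = inhibition above the mean inhibition across every tested compound plus 3 SD, cut at about 22% in these data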
PRMT1 inh conf – PRMT1 methyltransferase inhibitors, confirmation, biochemical, fluorescence polarization, triplicate; shares compounds with PRMT1 inh; recombinant His-PRMT1, activity-based probe fluorescence polarization; inhibition, % at 2.79 µM; 3,300 compounds, 42% hits;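 active = mean inhibition across replicates above the hit cutoff derived for the earlier primary screen, cut at about 22% in these data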
Hits are given with their value; - = inactive; . = no result given.

SMILES	ALR inh	Rtt109 Vps75	PRMT1 inh	LANA-H2A inh	rCAG binder	ABHD5 PLIN5 PPI	PRMT1 inh conf
COc1ccc(OC)c(C2CC(=O)N3CN(c4ccccc4F)CSC3=C2C#N)c1 (stereo not drawn)	79	-	33	-	-	-	22
COc1cccc2sc(N(CCCN(C)C)C(=O)c3ccc(S(=O)(=O)N4CCCc5ccccc54)cc3)nc12	-	-	-	-	-	-	.
FC(F)(F)c1nc2ccccc2nc1N/N=C\c1ccccc1	-	-	25	-	-	-	-
CCCCN1CC[C@@H](C)Oc2cc(Br)ccc2S1(=O)=O	.	.	-	.	-	.	.
CC(C)Nc1ncnc2c1ncn2[C@H]1CN(Cc2ccc3c(c2)OCO3)C[C@@H](CO)O1	.	.	-	.	-	-	.
CCOc1ccc(-n2c(SCC(=O)Nc3cccc4ccccc34)nnc2-c2ccccc2)cc1	.	.	-	.	-	.	.
C#CCOCCOCCOCCNc1nc(N2CCN(C(=O)CCCCCCCCCCNC(=O)Cn3cc(C[C@@H](C)O)nn3)CC2)nc(N2CCN(C(=O)CCCCCCCCCCNC(=O)[C@@H](CCSC)n3cc(CCO)nn3)CC2)n1	-	-	.	-	.	-	.
O=C1CC(Sc2ccc(Cl)cc2)C(=O)N1c1ccc2c(c1)OCCO2 (stereo not drawn)	-	-	55	-	-	-	45
O=C(CSc1nccn(-c2ccc(Br)cc2)c1=O)NC1CCCC1	.	-	-	.	-	-	.
Cc1ccccc1CN1CCCCC(NC(=O)c2cccc([N+](=O)[O-])c2)C1=O (stereo not drawn)	.	.	-	.	-	.	.
CC(/C=N/NC(=O)CCn1nnc2ccccc21)=C\c1ccccc1	-	-	-	-	-	-	.
Oc1ccc(CNc2ccccc2Br)c2cccnc12	.	.	32	.	.	.	-
O=C(O)CCCC(=O)Nc1ccc(OCc2nc3ccccc3s2)cc1	-	-	25.6	-	-	-	-
CCN(CC)C(=O)CC[C@H]1CC[C@]2(CCCN(Cc3ccc(N(C)C)cc3)C2)O1	.	.	-	.	-	.	.
CN(Cc1nc(-c2cccnc2)no1)S(=O)(=O)c1ccccc1	.	-	-	-	-	-	.
c1csc(-c2nc3ccccc3s2)c1	-	-	33	-	-	-	34
N#Cc1c(-c2cccnc2)c2c([nH]c1=S)CCCC2	-	-	45	-	-	-	32
Oc1ccc(C(=S)N2CCN(Cc3ccccc3)CC2)cc1	-	-	38	-	-	-	54
CC(=O)Nc1ccc(SCC(=O)Nc2ccc3c(c2)OCCO3)cc1	98	-	58	-	-	-	54
COCCNC(=O)C1(C)CCCN(C(=O)c2ccc3snnc3c2)C1 (stereo not drawn)	.	.	-	.	-	-	.
Cc1ccc(-n2c(SCC(=O)c3ccccc3Br)nnc2-c2ccncc2)cc1	.	.	-	.	-	.	.
CC(C)N1CCCCC(NC(=O)Cc2ccccc2)C1=O (stereo not drawn)	.	.	-	.	-	.	.
O=C1/C(=C/c2ccccc2O)SC(=S)N1Cc1cccnc1	-	-	55	-	-	-	35
O=C(NC1CCC(O)CC1)c1ccc(-c2ccc([N+](=O)[O-])cc2)o1 (stereo not drawn)	-	-	36	-	-	-	-
O=C(O)c1ccc(-c2ccco2)n1Cc1ccccc1	99	-	29	-	-	-	-
SMILES	ALR inh	Rtt109 Vps75	PRMT1 inh	LANA-H2A inh	rCAG binder	ABHD5 PLIN5 PPI	PRMT1 inh conf
O=[N+]([O-])c1ccc(Cl)c(C2Nc3cccc4cccc(c34)N2)c1	-	-	53	-	-	-	26
Cc1cc(Br)cn2c(Cc3cccc(Cl)c3)c(C3CCCCC3)nc12	.	.	-	.	-	.	.
O=[N+]([O-])c1cc(C=Nc2cccc3c(O)cccc23)ccc1Cl	.	.	.	-	.	.	.
COC(=O)[C@]12CCCCC=C1N(CCC1=CCCCC1)C(=O)[C@H](CC(=O)NCc1ccc(C)o1)C2	.	.	-	.	-	-	.
Oc1cc2ccccc2cc1-c1n[nH]c(=S)n1Cc1ccco1	.	-	-	-	-	-	.
COc1ccccc1NS(=O)(=O)c1cc(NC(=O)C2CCC2)ccc1N1CCCCC1	-	-	36.1	-	-	-	-
N#Cc1cccc(C(=O)N2CCC(Oc3cccnc3)CC2)c1	.	.	-	.	-	.	.
Cc1ccc(CNC(=O)c2ccc(NC(=O)CCS(=O)(=O)c3cccs3)cc2)cc1	-	-	34.5	-	-	-	-
Cc1ncoc1C(=O)Nc1ncc([N+](=O)[O-])s1	.	-	39	-	-	-	-
CCCC[C@@H]1C(=O)N2N=Cc3ccccc3[C@H]2N2N=Cc3ccccc3[C@@H]12	.	.	-	.	-	.	.
O=C(NC(NC(=S)Nc1ccccc1Cl)C(Cl)(Cl)Cl)c1cccc(Cl)c1 (stereo not drawn)	-	-	-	-	-	-	.
CCOC(=O)[C@@]12CCCC=C1N(CCc1ccc(Cl)cc1)C(=O)[C@H]2CC(=O)NCCCCc1ccccc1	.	.	-	.	-	.	.
Cc1cc(Br)cn2c(Cc3ccccc3C(F)(F)F)c(-c3ccco3)nc12	.	.	40	.	-	.	23
CSc1nc2c(c(=O)[nH]c(=O)n2C)n1Cc1ccc(Cl)cc1	-	-	66	-	-	-	-
NC(=O)C1CCN(C2CC(=O)N(c3ccc(F)c(Cl)c3)C2=O)CC1 (stereo not drawn)	-	-	30	-	-	-	-
CC(CSc1n[nH]c(=S)s1)c1ccccc1 (stereo not drawn)	.	-	41	.	-	-	74
O=C(NNc1nc2cc3c(cc2s1)OCO3)c1cccc(F)c1	-	-	32.8	-	-	-	-
Cc1ccc(O)c(NC(=O)C2=CC(c3ccco3)=NS(=O)(=O)N2C)c1	-	-	97	-	-	-	-
Cc1cc(N/C=C\c2nnnn2-c2ccccc2)no1	-	-	-	-	-	-	.
O=C(CSc1nc(O)cc(=O)[nH]1)N1CCCc2ccccc21	98.8	-	25.6	-	-	-	-
S=c1[nH]nc(-c2cc(-c3ccsc3)n[nH]2)n1-c1cccc2ccccc12	.	.	28.0	-	-	-	-
CCOC(=O)C1=C(C)NC(=S)NC1c1ccc(-c2ccc(Cl)cc2)o1 (stereo not drawn)	-	-	42	-	-	-	-
CCN(CC)S(=O)(=O)c1ccc(Cl)c(NC(=S)NC(=O)C2CCCC2)c1	-	-	-	-	-	-	.
